According to the supplement of paper PMC13380429:
Unmarked numbers belong to inactive results.

Test system: Vero E6 infected with SARS-CoV-2
Assay: inhibition of SARS-CoV-2 cytopathic effect; higher = more antiviral protection, active = above 15
Conditions: 8.33 nM; 48 h

| Structure (SMILES) | inhibition of SARS-CoV-2 cytopathic effect [%] |
| --- | --- |
| O=C(O)/C=C/CO [trans-4-hydroxycrotonic-acid] | 3.93 |
| CN1CCN(CCCCN2C(=O)CN(/N=C/c3ccc(-c4ccc(Cl)cc4)o3)C2=O)CC1 [azimilide] | 0.51 |
| CCCCN(CCCC)CC(O)c1cc(Cl)cc2c1-c1ccc(Cl)cc1/C2=C/c1ccc(Cl)cc1 (configuration not stated) [lumefantrine] | 3.13 |
| O=C(CCCCCCNC(=O)c1cnc(N(c2ccccc2)c2ccccc2)nc1)NO | -1.04 |
| CC(=O)O[C@]1(C(C)=O)CC[C@H]2[C@@H]3C[C@H](C)C4=CC(=O)C=C[C@]4(C)[C@@]3(F)[C@@H](O)C[C@@]21C [fluorometholone-acetate] | 0.86 |
| C[C@H](CCC(=O)O)[C@H]1CC[C@H]2[C@@H]3CC[C@@H]4C[C@H](O)CC[C@]4(C)[C@H]3C[C@H](O)[C@]12C [deoxycholic-acid] | 0.25 |
| O=C1C=CC(=O)C2=C1C1c3ccccc3C2c2ccccc21 | 0.78 |
| CCCOC(C(=O)OC1CCN(C)CC1)(c1ccccc1)c1ccccc1 [propiverine] | 1.63 |
| NCCS(=O)(=O)O [taurine] | -0.91 |
| CCCC(O)C(CC)CO (configuration not stated) [2-ethyl-1,3-hexanediol] | 0.49 |
| CC[n+]1c(-c2ccccc2)c2cc(N)ccc2c2ccc(N)cc21 [homidium] | 6.71 |
| COc1cc(S(C)(=O)=O)ccc1Nc1nc2ccc(-c3ccc(NC(=O)[C@H](C)c4ccc(F)cc4)cc3)cn2n1 | -3.05 |
